# From PubChem BioAssay (NCATS)
# Values without a mark were called inactive. The source made the active and inactive calls. Calls follow the shape of the dose curve; as a rule, active = well fitted curve in the direction sought with a large enough effect; inconclusive = small, poorly fitted or top-dose-only effect, or another doubt; inactive = no such curve, though single readings can be large; an effect the other way counts as inactive or inconclusive.
# What was measured:
# [1] = target: Alpha-galactosidase (Coffea arabica) (UniProt Q42656); assay: Counterscreen for Glucocerebrosidase Inhibitors: qHTS Assay for Coffee Bean alpha-Galactosidase at pH 4.5 (AID 957); also: series mostly up to about 77 µM
# In short: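 AC50 values derive from Hill-equation modeling of concentration-response data, normalized to no-enzyme and full-activity controls. The pH 4.5 citrate assay used 2 nM coffee bean enzyme and 80 uM fluorogenic substrate for 20 min.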
# [2] = target: Alpha-galactosidase (Coffea arabica) (UniProt Q42656); assay: Counterscreen for Glucocerebrosidase Inhibitors: qHTS Assay for Coffee Bean alpha-Galactosidase at pH 5.9 (AID 998)
# In short: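 Compounds were titrated from 0.7 nM to 77 uM against green coffee bean alpha-galactosidase (2 nM) using 80 uM fluorogenic 4-methylumbelliferyl substrate. After 20 min at room temperature, reactions were stopped at pH 10 and read by fluorescence.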
# Alpha-galactosidase (Coffea arabica), sequence (Q42656 whole entry, looked up): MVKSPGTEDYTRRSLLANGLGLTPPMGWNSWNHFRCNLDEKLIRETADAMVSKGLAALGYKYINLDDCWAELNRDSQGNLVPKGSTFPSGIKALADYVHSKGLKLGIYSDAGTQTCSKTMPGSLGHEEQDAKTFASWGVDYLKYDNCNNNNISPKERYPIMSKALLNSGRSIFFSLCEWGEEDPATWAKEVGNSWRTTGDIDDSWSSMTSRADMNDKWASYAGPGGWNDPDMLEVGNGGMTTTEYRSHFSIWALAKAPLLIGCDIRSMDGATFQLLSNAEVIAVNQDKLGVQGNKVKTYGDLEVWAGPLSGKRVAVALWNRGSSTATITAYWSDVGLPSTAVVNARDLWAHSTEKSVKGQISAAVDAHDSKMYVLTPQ
Compound,outcome [1],outcome [2]
COCCOC(=O)C1=C(C)NC(C)=C(C(=O)OC(C)C)[C@@H]1c1cccc([N+](=O)[O-])c1,inactive,inactive
CO/N=C(\C(=O)N[C@@H]1C(=O)N2C(C(=O)O)=C(CSc3nc(=O)c(O)nn3C)CS[C@@H]12)c1csc(N)n1,inactive,inactive
O=C(NCCNC[C@@H](O)COc1ccc(O)cc1)N1CCOCC1,inactive,inactive
Cc1ccccc1CNc1ncnc2c1ncn2[C@@H]1O[C@@H](CO)[C@H](O)[C@@H]1O,inactive,–
CN1C[C@@H](C(=O)N[C@]2(C)O[C@]3(O)[C@H]4CCCN4C(=O)[C@H](Cc4ccccc4)N3C2=O)C[C@H]2c3cccc4[nH]cc(c34)C[C@@H]21,inactive,inactive
OC[C@H]1O[C@@H](n2cnc3c(NCCc4ccccc4)ncnc32)[C@H](O)[C@H]1O,inactive,inactive
CC(C)(C)NC[C@H](O)c1ccc(O)c(CO)c1,inactive,inactive
COc1ccccc1N1CCN(C[C@@H](O)COc2cccc3ccccc23)CC1,inactive,inactive
Nc1ccc(CCNc2ncnc3c2ncn3[C@@H]2O[C@@H](CO)[C@H](O)[C@@H]2O)cc1,inactive,inactive
COc1cc([C@@H](O)CO)ccc1OS(=O)(=O)O,inactive,inactive
CN1CCc2cc(Cl)c(O)cc2[C@H](c2ccccc2)C1,inactive,inactive
O=C(OCCN1CCCCC1)c1c[nH]c2ccccc12,inactive,inactive
COc1cc2c(cc1OC)[C@H](c1ccccc1)CN(C)CC2,inactive,inactive
CC[C@]1(O)C[C@H]2CN(CCc3c([nH]c4ccccc34)[C@](C(=O)OC)(c3cc4c(cc3OC)N(C)[C@@H]3[C@](O)(C(=O)OC)[C@H](OC(C)=O)[C@]5(CC)C=CCN6CC[C@]43[C@@H]65)C2)C1,inactive,inactive
C[C@@H](C(=O)O)c1cccc(C(=O)c2ccccc2)c1,inactive,inactive
CC(=O)[C@@]1(O)CC[C@@H]2[C@@H]3CCC4=CC(=O)CC[C@@]4(C)[C@H]3CC[C@]21C,inactive,inactive
N[C@@H](CO)C(=O)O,inactive,inactive
CNc1ncnc2c1ncn2[C@@H]1O[C@@H](CO)[C@H](O)[C@@H]1O,inactive,inactive
C[C@@](N)(C(=O)O)c1ccc(C(=O)O)cc1,inactive,inactive
O=C1N=C(O)CN1/N=C\c1ccc(-c2ccc([N+](=O)[O-])cc2)o1,inactive,inactive
Nc1ncnc2c1nc(Br)n2[C@@H]1O[C@H]2COP(=O)(O)O[C@@H]2[C@H]1O,inactive,inactive
Nc1ccn([C@@H]2O[C@@H](CO)[C@@H](O)[C@H]2O)c(=O)n1,inactive,inactive
O=c1ccn([C@@H]2O[C@@H](COP(=O)(O)OP(=O)(O)O)[C@H](O)[C@@H]2O)c(=O)[nH]1,inactive,–
C[C@H](NCCc1ccc(O)cc1)[C@@H](O)c1ccc(O)cc1,inactive,inactive
CSc1ccc2c(c1)[C@H](N1CCN(C)CC1)Cc1ccccc1S2,inactive,inactive
COC(=O)C1=C(C)NC(C)=C([N+](=O)[O-])[C@H]1c1ccccc1C(F)(F)F,inactive,inactive
CC(N)=NCCCC[C@H](N)C(=O)O,inactive,inactive
C/C=C1\C(=O)C[C@@H]2[C@@H]3CCC4=CC(=O)CC[C@@]4(C)[C@H]3CC[C@@]12C,inactive,inactive
OC[C@@H]1O[C@@H](n2cnc3c(N[C@@H]4C[C@@H]5CC[C@H]4C5)ncnc32)[C@@H](O)[C@H]1O,inactive,inactive
